High-throughput results as filed in PubChem BioAssay.
The full list was thinned out, with hits kept by preference.
IL-1B inflam inh: blocks inflammasome-driven IL-1 beta release | THP-1 LPS/ATP IL-1B secretion, AlphaLISA, 16 h; stronger effect = lower value | 360,000 tested, 4.7% active | activity change, % at 57.5 µM; in the data active means activity change below about -50%; inconclusive means mostly about -30% to -49%
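THP-1 cells pretreated 1 hr with compounds (up to 57.5 uM final), then stimulated with LPS (250 ng/mL final) plus ATP (1.25 mM final); secreted IL-1B measured by AlphaLISA after 16 hr, decreased signal indicating inhibition.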
12-LOX inh: blocks human arachidonate 12S-lipoxygenase; P18054; purified 12hLO, xylenol orange hydroperoxide absorbance; Potency, µM (series often up to 108 µM), actives largely listed as inhibitors; 580,000 tested, 1.1% active
Target sequence (P18054 whole entry, looked up): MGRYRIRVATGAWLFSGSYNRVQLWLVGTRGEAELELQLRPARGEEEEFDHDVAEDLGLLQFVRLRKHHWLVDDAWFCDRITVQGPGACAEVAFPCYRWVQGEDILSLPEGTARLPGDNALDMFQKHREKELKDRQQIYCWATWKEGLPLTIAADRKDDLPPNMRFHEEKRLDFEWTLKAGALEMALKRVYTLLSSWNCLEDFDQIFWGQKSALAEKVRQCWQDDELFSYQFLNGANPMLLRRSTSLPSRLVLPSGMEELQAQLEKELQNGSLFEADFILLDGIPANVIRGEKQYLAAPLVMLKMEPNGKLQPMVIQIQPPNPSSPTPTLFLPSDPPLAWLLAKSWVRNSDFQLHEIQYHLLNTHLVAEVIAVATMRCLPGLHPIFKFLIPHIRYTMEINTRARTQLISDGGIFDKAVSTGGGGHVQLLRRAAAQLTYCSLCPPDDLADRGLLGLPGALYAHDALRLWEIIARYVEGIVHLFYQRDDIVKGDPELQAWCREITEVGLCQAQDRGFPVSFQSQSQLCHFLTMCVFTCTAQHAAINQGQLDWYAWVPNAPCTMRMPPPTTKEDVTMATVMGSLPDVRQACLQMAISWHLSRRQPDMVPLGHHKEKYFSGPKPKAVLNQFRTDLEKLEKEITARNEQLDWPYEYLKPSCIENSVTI
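Hydroperoxide product was detected by ferrous iron/xylenol orange as the 573 to 405 nm absorbance ratio. Arachidonic acid at 40 uM (final) was turned over for 30 min at room temperature by 150 nM human 12hLO, pH 7.0 Hepes buffer, after 15 min compound preincubation.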
TDP1 cell noCPT: qHTS for Inhibitors of human tyrosyl-DNA phosphodiesterase 1 (TDP1): qHTS in cells in absence of CPT; DT40 Tdp1-/- hTDP1 cells, no CPT, ATP luminescence, 48 h; Potency, µM (series often up to 46.2 µM), hits mostly inhibitors; 420,000 tested, 15% active; AID 686978, 2013; further: nearly all actives have a fitted effect of over 55% in size
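Growth of hTDP1-complemented DT40 Tdp1-knockout cells is measured by ATP luminescence after at least 48 hr compound exposure at 37 °C, with DMSO substituting for the 20 nM CPT used in the parallel screen.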
HT1080 IDH1KD tx: HT-1080 IDH1 knockdown cell toxicity (counter line) | 360,000 tested, 2% active | Potency, µM (series often up to 46.1 µM), usual class: cytotoxic | HT-1080 IDH1 knockdown viability, ATP luminescence, 48 h
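HT-1080-IDH1KD cells (IDH1 knocked down), 750/well in RPMI with 5% FBS, treated with compound 48 h at 37 degrees C. Viability by CellTiter-Glo luminescence, normalised to DMSO and no-cell wells; concentration-response curves classed.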
DT40 TDP1 CPT: growth inhibition of DT40 Tdp1-/-;hTDP1 cells with camptothecin (screen for TDP1 inhibitors) | chicken DT40 Tdp1-/-;hTDP1 cells + 20 nM CPT, ATP luminescence, 48 h | Potency, µM (top dose mostly 46.2 µM), most hits filed as inhibitors | 420,000 tested, 12% active | AID 686979; further: nearly all actives have a fitted effect of over 55% in size
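Chicken DT40 Tdp1-/- cells complemented with human TDP1, 400 cells/well, exposed to compounds plus 20 nM camptothecin for at least 48 h at 37 C; viability read as ATP content by CellTiter-Glo luminescence.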
HT1080NT lethal: kills 2HG-producing HT-1080-NT fibrosarcoma cells. 360,000 tested, 1.6% active. HT-1080-NT fibrosarcoma viability, CellTiter-Glo ATP luminescence, 48 h. Potency, µM (doses to about 46.1 µM), most hits filed as cytotoxic. AID 686970;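 further: NT is the 2HG producing partner of a matched IDH1 knockdown line; nearly all actives have a fitted effect of over 55% in size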
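HT-1080-NT; 750 cells/well; 5% FBS RPMI; 48 h compound, 37 degrees C; CellTiter-Glo luminescence; curve fitting and curve-class assignment.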
Each line names hits and unclear results; the compound was inactive in the other large screens; ! = not confirmed by another sample. Unless noted, the call rests on the fitted dose curve; in most records, active means well fitted curve in the direction sought with a large enough effect; inconclusive means small, poorly fitted or top-dose-only effect, or another doubt; inactive means no such curve, though single readings can be large; an effect the other way counts as inactive or inconclusive.

COC(=O)c1ccc(/C=N/Nc2nc(-c3ccc(C)cc3)cs2)cc1	none (no result: 12-LOX inh)
CCOC(=O)c1c(C)[nH]c(CCC(=O)Nc2ccc(N(CC)CC)cc2C)c1C	TDP1 cell noCPT inconclusive, DT40 TDP1 CPT 13µM (no result: IL-1B inflam inh, HT1080 IDH1KD tx, HT1080NT lethal)
CNC(=O)c1ccc(-c2nc(CN3CCN(C(=O)Nc4ccccc4Cl)CC3)c(C)o2)cc1	none (no result: IL-1B inflam inh, TDP1 cell noCPT, HT1080 IDH1KD tx, DT40 TDP1 CPT, HT1080NT lethal)
CCOc1ccc(CCN2C(=S)N([C@@H](Cc3ccccc3)CN3CCCC3CN3C(=S)NC[C@@H]3Cc3ccccc3)C[C@@H]2Cc2ccc(O)cc2)cc1 (stereo partly drawn)	12-LOX inh inconclusive, TDP1 cell noCPT 23µM, DT40 TDP1 CPT 21µM
O=C(COC(=O)c1ccc(O)cc1O)Nc1ccc2c(c1)OCCO2	12-LOX inh inconclusive, TDP1 cell noCPT 9.2µM, DT40 TDP1 CPT 9.2µM
COc1ccc(CCNC(=O)COc2ccc(S(=O)(=O)NC3CCCCC3)cc2Cl)cc1OC	TDP1 cell noCPT 16µM, DT40 TDP1 CPT 23µM
COc1ccc(C)cc1Nc1n[n+](-c2ccccc2)c(-c2cc(OC)c(OC)cc2Br)s1	12-LOX inh 40µM, TDP1 cell noCPT 16µM, DT40 TDP1 CPT 23µM
COc1ccc(CNc2nc(=S)[nH]c3cc(OC)c(OC)cc23)cc1	TDP1 cell noCPT inconclusive
CCOC(=O)Nc1sc2nc(C)cc(C)c2c1-n1cccc1	TDP1 cell noCPT 9.2µM, DT40 TDP1 CPT 23µM
CC(C)=CC(=O)Nc1ccc2c(c1)-c1ccccc1C2	none (no result: IL-1B inflam inh, TDP1 cell noCPT, HT1080 IDH1KD tx, DT40 TDP1 CPT, HT1080NT lethal)
O=C(NC1CC1)c1ccccc1OCC1CCCN(Cc2cccc3[nH]ccc23)C1 (stereo not drawn)	none (no result: IL-1B inflam inh, TDP1 cell noCPT, HT1080 IDH1KD tx, DT40 TDP1 CPT, HT1080NT lethal)
O=C(NCC1CCN(Cc2ccc(F)cc2)CC1)C1CCCN(c2ncnc3c2nc2n3CCCCC2)C1 (stereo not drawn)	IL-1B inflam inh inconclusive, TDP1 cell noCPT inconclusive, DT40 TDP1 CPT inconclusive
Cc1cc(NC(=O)CSCC(=O)Nc2ccccc2Oc2ccccc2)no1	TDP1 cell noCPT inconclusive
CCN(CC)S(=O)(=O)c1ccc(OC)c(NC(=O)c2cc([N+](=O)[O-])ccc2N2CCOCC2)c1	TDP1 cell noCPT 16µM, DT40 TDP1 CPT inconclusive
CCCCc1nn2c(=O)cc(COC(=O)c3cccc(NC(=O)c4cccs4)c3)nc2s1	none (no result: IL-1B inflam inh, HT1080 IDH1KD tx, HT1080NT lethal)
COc1ccc(CN2CCc3nc(C(C)C)nc(-c4ccc(O)cc4)c3CC2)cc1	none (no result: IL-1B inflam inh, TDP1 cell noCPT, HT1080 IDH1KD tx, DT40 TDP1 CPT, HT1080NT lethal)
COc1ccc(OC)c(-c2csc(N(Cc3ccco3)C(=O)c3ccco3)n2)c1	TDP1 cell noCPT 20.6µM, HT1080 IDH1KD tx inconclusive, DT40 TDP1 CPT inconclusive
CCc1ccccc1N=C1S/C(=C/c2ccccc2OCC(=O)N2CCOCC2)C(=O)N1C	IL-1B inflam inh -71.7, TDP1 cell noCPT inconclusive, HT1080 IDH1KD tx inconclusive, DT40 TDP1 CPT inconclusive, HT1080NT lethal inconclusive
CCOC(=O)c1cccc(NC(=O)c2cc3cc4ccc(C)cc4nc3s2)c1	TDP1 cell noCPT 15µM, DT40 TDP1 CPT 15µM (no result: IL-1B inflam inh, HT1080 IDH1KD tx, HT1080NT lethal)
COc1ccc(-n2nc(C(=O)NCC(=O)NCCCN3CC(C)CC(C)C3)c3ccccc3c2=O)cc1OC (stereo not drawn)	none
Cc1cc(-c2nsc(=O)o2)c(S(C)(=O)=O)s1	12-LOX inh 8.9µM, TDP1 cell noCPT 16µM, DT40 TDP1 CPT 21µM
CCCCOC(=O)c1cc2c(cn1)[nH]c1ccccc12	TDP1 cell noCPT 18.4µM, DT40 TDP1 CPT 21.1µM! (no result: IL-1B inflam inh, HT1080 IDH1KD tx, HT1080NT lethal)
O=C(c1cccc(S(=O)(=O)N2CCc3ccccc32)c1)N1CCc2ccccc2C1	IL-1B inflam inh inconclusive, TDP1 cell noCPT inconclusive, DT40 TDP1 CPT inconclusive
O=C(c1ccccc1)N1CCn2ncc(C(=O)N3CCOCC3)c2C1	none (no result: IL-1B inflam inh, TDP1 cell noCPT, HT1080 IDH1KD tx, DT40 TDP1 CPT, HT1080NT lethal)
COC(=O)C1=CO[C@@H](OC2OC(CO)C(O)C(O)C2O)[C@@H]2[C@@H](C)[C@@H](O)C[C@H]12 (stereo partly drawn)	none
COc1cccc(-c2nc3nc(C)cc(C)n3c2NC2CCCC2)c1	TDP1 cell noCPT inconclusive, DT40 TDP1 CPT inconclusive
CCCOc1ncnc2c1[nH]c1ccc(C)cc12	TDP1 cell noCPT 9.2µM, HT1080 IDH1KD tx inconclusive, DT40 TDP1 CPT inconclusive, HT1080NT lethal inconclusive (no result: 12-LOX inh)
C=CCn1c(=O)[nH]c2cc(C(=O)N3CCN(c4ccc(C(C)=O)cc4)CC3)ccc2c1=O	TDP1 cell noCPT 16µM, HT1080 IDH1KD tx inconclusive, DT40 TDP1 CPT 21µM
Oc1ccc2ccccc2c1/C=N/c1nccs1	HT1080 IDH1KD tx inconclusive, HT1080NT lethal inconclusive
CCCCN1CCc2nc(N3CCN(C)CC3)ncc2C1	12-LOX inh inconclusive, TDP1 cell noCPT inconclusive (no result: IL-1B inflam inh, HT1080 IDH1KD tx, HT1080NT lethal)
C=CCn1c(C)cc(C(=O)CSc2nnc(NC(C)C)s2)c1C	TDP1 cell noCPT inconclusive, DT40 TDP1 CPT inconclusive
